Results reported in PubChem BioAssay.
Active and inactive are the calls of the source.

Columns and labels:
[1] = system: Human papillomavirus type 1a protein E7 (residues 44-93); assay: HPV1a E7 fragment binders on microarrays, primary screen, biochemical, small-molecule microarray, residues 44-93, 635 nm fluorescence (AID 1108); settings: small-molecule microarray binding, fluorescence 635 nm; higher = more signal;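 note: E7 fragment applied at 1 µg/mL in TBST for 1 h at 4 C; score combines spot fluorescence with its signal to noise ratio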
[2] = modulators of HCV replicon luciferase signal, primary screen, HCV replication inhibitor project, Huh7 cells, luciferase reporter (AID 1109); settings: 48 h, higher = more signal;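 note: huh7 hepatoma cells harbouring a luciferase neomycin HCV replicon reporter; luciferase luminescence as measure of HCV replicon replication; test concentration not given here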
[3] = molecular target: Left-right determination factor 2 (Homo sapiens) (UniProt O00292); assay: LEFTY2 binders on small-molecule microarrays, primary screen, biochemical, small-molecule microarray, 635 nm fluorescence scan (AID 1110); settings: LEFTY2 binding, higher = more signal
Chain of Left-right determination factor 2 (Homo sapiens) (O00292 whole entry, looked up): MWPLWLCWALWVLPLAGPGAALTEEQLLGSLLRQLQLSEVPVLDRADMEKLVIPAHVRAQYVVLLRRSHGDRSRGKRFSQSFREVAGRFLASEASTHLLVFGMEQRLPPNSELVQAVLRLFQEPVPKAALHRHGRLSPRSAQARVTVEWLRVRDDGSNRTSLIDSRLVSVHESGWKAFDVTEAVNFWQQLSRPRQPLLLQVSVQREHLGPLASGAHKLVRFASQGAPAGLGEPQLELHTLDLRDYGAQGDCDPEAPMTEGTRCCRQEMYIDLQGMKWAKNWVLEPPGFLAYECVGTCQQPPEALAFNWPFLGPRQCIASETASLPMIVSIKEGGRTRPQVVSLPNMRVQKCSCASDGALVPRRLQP

[4] = molecular target: Calmodulin-1 (Homo sapiens) (UniProt P0DP23); assay: CALM1 binders on microarrays, EGTA buffer, profiling panel, biochemical, small-molecule microarray, Cy5-labelled CALM1 (AID 1111); settings: Cy5-CALM1 binding fluorescence, higher = more signal;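 note: labelled calmodulin applied in Tris saline Tween buffer holding calcium plus EGTA and DTT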
[5] = molecular target: Calmodulin-1 (Homo sapiens) (UniProt P0DP23); assay: calcium-bound CALM1 binders on microarrays, profiling panel, artefact control for SMM control-protein annotation, biochemical, small-molecule microarray, Cy5-labelled CALM1, plus calcium (AID 1112); settings: Cy5-CALM1 binding fluorescence, higher = more signal;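 note: score merges spot fluorescence with signal to noise from triplicate slides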
[6] = small-molecule microarray binders of probe aWnt5a, primary screen, biochemical, biotinylated probe, 635/667 nm fluorescence (AID 1113); settings: higher = more signal;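 note: score merges 667 nm fluorescence intensity with signal-to-noise per printed feature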
[7] = small-molecule microarray binders of probe aShh, primary screen, biochemical, biotinylated probe, 635/667 nm fluorescence (AID 1114); settings: higher = more signal;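 note: probe is biotin-labelled aShh protein from a stem cell growth factor screen; measures binding of labelled protein to compounds printed on the slide; score merges feature fluorescence at 667 nm with signal-to-noise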
[8] = small-molecule microarray binders of probe aNog, primary screen, biochemical, biotinylated probe, 635/667 nm fluorescence (AID 1115); settings: higher = more signal;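 note: probe is biotinylated aNog protein used at 0.15 µg/mL for 1 h at 4 C; z-score combines 667 nm fluorescence of each spot with its signal to noise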
[9] = molecular target: Torsin-1A-interacting protein 1 (Homo sapiens) (UniProt Q5JTV8); assay: LAP1 binders from COS7 cell lysate, primary screen, small-molecule microarray, 635/667 nm fluorescence (AID 1116); settings: COS7-hLAP1 lysate binding, 635 nm fluorescence, higher = more signal
Chain of Torsin-1A-interacting protein 1 (Homo sapiens) (Q5JTV8 whole entry, looked up): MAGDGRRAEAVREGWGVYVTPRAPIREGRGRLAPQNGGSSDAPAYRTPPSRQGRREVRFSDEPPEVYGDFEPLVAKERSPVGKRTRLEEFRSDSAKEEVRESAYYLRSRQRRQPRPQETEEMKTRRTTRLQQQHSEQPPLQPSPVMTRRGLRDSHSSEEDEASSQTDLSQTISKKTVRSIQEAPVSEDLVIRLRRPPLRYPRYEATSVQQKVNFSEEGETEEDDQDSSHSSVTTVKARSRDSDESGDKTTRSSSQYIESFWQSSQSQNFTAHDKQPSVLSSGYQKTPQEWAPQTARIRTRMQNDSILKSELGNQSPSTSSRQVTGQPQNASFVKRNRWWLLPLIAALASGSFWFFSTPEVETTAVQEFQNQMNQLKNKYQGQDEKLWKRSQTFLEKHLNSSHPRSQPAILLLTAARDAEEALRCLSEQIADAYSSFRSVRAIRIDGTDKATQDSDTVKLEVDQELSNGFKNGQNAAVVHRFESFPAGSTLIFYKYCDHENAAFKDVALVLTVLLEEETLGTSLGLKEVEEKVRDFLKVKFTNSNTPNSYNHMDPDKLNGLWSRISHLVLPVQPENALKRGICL

[10] = molecular target: Alpha-bungarotoxin (Bungarus multicinctus) (UniProt P60615); assay: alpha-bungarotoxin binders on microarray, profiling panel, artefact control for SMM control protein annotation, biochemical, small-molecule microarray, Alexa647 label, 635/667 nm fluorescence (AID 1117); settings: alpha-BTX-A647 binding fluorescence, higher = more signal
Chain of Alpha-bungarotoxin (Bungarus multicinctus) (P60615 whole entry, looked up): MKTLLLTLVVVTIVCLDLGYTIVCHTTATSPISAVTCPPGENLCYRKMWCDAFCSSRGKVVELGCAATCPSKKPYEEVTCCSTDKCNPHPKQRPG

Albumin (Bos taurus) = Albumin (Bos taurus) (UniProt P02769); assay: bovine serum albumin binders on microarray, profiling panel, artefact control for SMM control protein annotation, biochemical, small-molecule microarray, Alexa647 label, 635/667 nm fluorescence (AID 1118); settings: BSA-A647 binding, fluorescence 635 nm, higher = more signal;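 note: score merges 667 nm emission intensity and signal-to-noise per printed compound spot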
Chain of Albumin (Bos taurus) (P02769 whole entry, looked up): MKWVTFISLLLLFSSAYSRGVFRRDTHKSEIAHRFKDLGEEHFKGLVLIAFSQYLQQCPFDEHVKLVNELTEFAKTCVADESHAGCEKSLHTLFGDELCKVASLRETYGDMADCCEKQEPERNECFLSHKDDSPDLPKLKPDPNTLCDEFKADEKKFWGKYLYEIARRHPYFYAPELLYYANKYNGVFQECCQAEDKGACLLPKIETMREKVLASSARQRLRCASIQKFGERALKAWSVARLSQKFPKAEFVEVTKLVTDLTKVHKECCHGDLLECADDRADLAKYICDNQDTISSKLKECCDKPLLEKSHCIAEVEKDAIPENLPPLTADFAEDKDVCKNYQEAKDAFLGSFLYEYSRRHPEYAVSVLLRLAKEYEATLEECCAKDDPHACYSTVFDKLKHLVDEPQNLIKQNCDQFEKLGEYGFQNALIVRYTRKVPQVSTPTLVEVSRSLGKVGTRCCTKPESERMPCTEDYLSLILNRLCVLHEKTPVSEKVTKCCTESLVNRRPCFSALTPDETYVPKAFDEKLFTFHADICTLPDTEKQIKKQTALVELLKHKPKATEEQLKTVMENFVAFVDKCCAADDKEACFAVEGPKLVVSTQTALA

[11] = small-molecule microarray binders of probe aXIP, primary screen, biochemical, NeuroSMM set, 635/667 nm fluorescence (AID 1119); settings: higher = more signal, called active from +8 up or from −8 down;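 note: probe is the protein aXip251-270 applied at 1 µg/mL to compound-printed slides; binding of probe to printed compounds measured as 667 nm fluorescence plus signal to noise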
[12] = small-molecule binders of probe aNOTCH3, primary screen, biochemical, small-molecule microarray, 635/667 nm fluorescence (AID 1120); settings: higher = more signal;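 note: probe is a biotin-tagged antibody raised against NOTCH3 rather than NOTCH3 protein; score merges spot fluorescence near 667 nm with spot signal to noise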
[13] = small-molecule binders of probe aNOTCH2, primary screen, biochemical, small-molecule microarray, 635/667 nm fluorescence (AID 1121); settings: higher = more signal;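 note: score merges feature fluorescence read at 667 nm with its signal to noise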
[14] = molecular target: Carbonic anhydrase 2 (Homo sapiens) (UniProt P00918); assay: CAII small-molecule binders, profiling panel, biochemical, small-molecule microarray, Alexa647-labelled CAII (AID 1122); settings: CAII-A647 binding fluorescence, higher = more signal
[15] = COS7 lysate on small-molecule microarray, probe aHis, 635 nm (AID 1123); settings: COS7 cell lysate, fluorescence, higher = more signal;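 note: z-score combines 667nm fluorescence intensity with signal-to-noise per printed compound spot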
[16] = compound binding in COS7 lysate, probe aLAP1, primary screen, cell lysate, small-molecule microarray (AID 1124); settings: probe aLAP1, fluorescence, higher = more signal;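 note: lysate comes from COS7 cells expressing LAP1 and is applied at 0.3 µg/mL; score merges spot fluorescence near 667 nm with signal-to-noise over triplicate slides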
Sam68 (KHDRBS1) = assay: Sam68 small-molecule binders, primary screen, biochemical, small-molecule microarray, 635 nm fluorescence (AID 1125); settings: small-molecule microarray binding, higher = more signal;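 note: score merges 667 nm channel intensity with signal to noise over triplicate slides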
[17] = system: Chordin-like protein 2 (CHRDL2); assay: CHRDL2 small-molecule binders, primary screen, biochemical, small-molecule microarray, 635 nm fluorescence (AID 1126); settings: small-molecule microarray binding, fluorescence 635 nm; higher = more signal;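 note: printed compound slides probed with Chrdl2 protein at 4 µg/mL for 1 h at 4 C; score merges 667 nm emission intensity with signal to noise over three replicate slides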
[18] = molecular target: Concanavalin-A (Canavalia ensiformis) (UniProt P02866); assay: ConA small-molecule binders, primary screen, artefact control for SMM control protein annotation, biochemical, small-molecule microarray, Alexa647 label, 635 nm (AID 1127); settings: ConA-A647 binding fluorescence, higher = more signal;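 note: z combines 667 nm emission intensity with signal-to-noise across three replicate slides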
Chain of Concanavalin-A (Canavalia ensiformis) (P02866 whole entry, looked up): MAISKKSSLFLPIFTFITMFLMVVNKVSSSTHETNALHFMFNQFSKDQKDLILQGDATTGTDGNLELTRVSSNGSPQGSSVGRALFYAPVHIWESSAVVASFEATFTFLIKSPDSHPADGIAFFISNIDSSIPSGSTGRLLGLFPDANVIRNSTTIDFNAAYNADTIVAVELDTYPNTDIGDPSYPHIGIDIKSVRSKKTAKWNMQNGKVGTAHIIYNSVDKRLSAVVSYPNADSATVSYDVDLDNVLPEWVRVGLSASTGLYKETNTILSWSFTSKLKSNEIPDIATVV

Compound | composite z-score [1] | z-score [2] | composite z-score [3] | composite z-score [4] | composite z-score [5] | composite z-score [6] | composite z-score [7] | composite z-score [8] | composite z-score [9] | composite z-score [10] | composite z-score (Albumin (Bos taurus)) | composite Z-score [11] | composite z-score [12] | composite z-score [13] | composite z-score [14] | composite z-score [15] | composite z-score [16] | composite z-score (Sam68 (KHDRBS1)) | composite z-score [17] | composite z-score [18]
CC(C)C(CO)N1C(=O)[C@@H]2C3C(=O)OCCC/C=C\[C@H]3OC23C=CCN(c2ccc4ccccc4c2)C(=O)[C@@H]13 (stereo not given in full) | -0.812 | -1.23 | -1.43 | -0.14 | -0.132 | -0.0405 | -0.0822 | 0.117 | -0.427 | -0.287 | 0.974 | 0.503 (inactive) | -0.0716 | -0.156 | 0.941 | -0.201 | -0.18 | -1.02 | -1.28 | -0.612
CC1=C2[C@@H](CCc3ccccc3)OB(O)C[C@@H]2[C@@H]2C(=O)N(Cc3ccccc3)C(=O)[C@@H]2C1 | -0.125 | -0.873 | 0.809 | -0.122 | -0.605 | -0.0869 | -0.0709 | -0.314 | 0.59 | 0.659 | 0.415 | 0.831 (inactive) | -0.145 | -0.0735 | 0.585 | 0.328 | -0.294 | 0.227 | 0.226 | 0.948
CN(C)C(=O)[C@]1(Cc2ccccc2CN=[N+]=[N-])N=C(c2ccc(OCCCO)cc2)O[C@@H]1c1ccccc1 | 1.47 | -3.37 | -0.0728 | 1.56 | 0.596 | 0.0337 | 0.792 | 1.05 | 1.39 | 1.92 | 0.349 | -0.4 (inactive) | 0.113 | -0.0896 | 0.402 | 2.06 | 0.454 | 1.3 | -1.08 | 1.04
COc1ccc(CCNC(=O)[C@@]2(Cc3ccccc3I)c3ccccc3C(=O)N(C3CCCCC3)[C@H]2c2ccc(CO)cc2)cc1 | 1.3 | -3.2 | -0.425 | 0.902 | 0.609 | -0.0721 | -0.0626 | -0.158 | 0.0805 | 0.678 | 0.471 | -0.0065 (inactive) | -0.0647 | -0.162 | 0.218 | 1.5 | -0.167 | 0.621 | -0.718 | 0.969
CCCC1(C(=O)OC)C=C2C(=C(C)C(=O)C2C)CN1 (stereo not given) | -0.75 | -0.442 | -0.569 | -0.119 | 0.881 | -0.0512 | 0.0141 | 0.929 | 0.635 | -0.14 | -0.15 | 0.931 (inactive) | 0.0416 | -0.0936 | 0.664 | 1.24 | -0.293 | -0.406 | -0.027 | -2.2
CN1C2C=C(CCCO)C(C3C(=O)N(C(N)=O)C(=O)C32)C1C1CC1 (stereo not given) | -0.071 | -0.225 | -0.645 | -0.495 | -0.458 | -0.0462 | 0.0062 | -0.102 | 0.474 | 0.0218 | -0.0873 | -1.14 (inactive) | -0.272 | -0.14 | 0.234 | 0.043 | -0.182 | 0.0346 | -0.0334 | 0.31
CCCCC[C@H]1OC[C@@]23C=C(Br)[C@@H](CC12)[C@@]1(CO1)C3=O (stereo not given in full) | 0.299 | -2.3 | 0.058 | -0.554 | -1.31 | -0.16 | 0.0796 | -0.183 | -0.574 | -0.284 | -0.677 | 0.39 (inactive) | -0.126 | -0.0907 | -0.174 | -0.0346 | -0.144 | 0.491 | -0.194 | -0.308
Cc1ccc(F)cc1S(=O)(=O)N[C@@H]1CCN(Cc2ccc(Br)cc2)C1 | -1.51 | -1.5 | 0.681 | -1.03 | -0.806 | -0.126 | -0.214 | -0.252 | 0.418 | 0.322 | 0.694 | -0.388 (inactive) | 0.122 | -0.0424 | 0.276 | -0.593 | -0.386 | -0.811 | 0.743 | -0.862
CCC#CCN(Cc1ccccc1Br)[C@H](/C=C/C1CC1)[C@@H](O)Cc1ccccc1 | -1.04 | -2.19 | -0.398 | -0.414 | -0.659 | -0.197 | -0.214 | -0.209 | -0.675 | -0.229 | 0.0902 | -0.457 (inactive) | -0.262 | -0.176 | -0.458 | -0.408 | -0.477 | -0.549 | -0.784 | -0.138
C=C[C@H]1C(C(=O)OCC)=CC[C@@H](c2ccccc2)N1S(=O)(=O)c1ccc(C)cc1 | 1.4 | -2.78 | 0.0641 | 0.577 | -0.0986 | 0.0077 | -0.181 | -0.289 | 0.325 | 0.621 | 0.644 | -0.176 (inactive) | 0.382 | -0.0345 | 0.627 | 1.67 | 0.516 | 1.1 | 0.218 | 0.789
CC(C)[Si]1(C(C)C)OCc2cc(-c3ccc(-c4ccc(Cl)c(Cl)c4)o3)nc(-c3ccccc3)c21 | -0.922 | -1.16 | -1.59 | -0.856 | -0.341 | -0.16 | 0.0121 | -0.418 | -1.16 | -0.597 | 0.566 | 0.131 (inactive) | -0.235 | -0.234 | -0.895 | -0.77 | -0.714 | -1.53 | -0.541 | -0.746
CC(C)NC(=O)[C@@]1(C)c2ccccc2C(=O)N(Cc2ccc(OC(F)(F)F)cc2)[C@H]1c1ccc(CO)cc1 | 0.0959 | -0.706 | -1.49 | -0.43 | 0.495 | -0.124 | -0.0833 | -0.472 | -0.284 | -0.94 | 0.484 | -0.263 (inactive) | -0.367 | -0.0995 | 0.607 | 1.54 | 0.173 | 0.844 | -1.02 | -0.04
